Test results: PubChem BioAssay (EPA / NIEHS)
Results filed as inconclusive are left out. Calls of active or inactive are those of the source. The calls were made as follows, unless noted: active = hit-call score of the fitted dose curve at least 0.9, where 1 is the maximum; inactive = score below 0.9.

Columns and labels:
[1] = ATG_PBREM_CIS: Attagene CIS-FACTORIAL HepG2 Assay for human Phenobarbital-responsive Enhancer Module (PBREM) (AID 2282955); settings: HepG2 PBREM cis-reporter, Attagene multiplexed transcription; actives raise or lower the signal
How it was run: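 HepG2 cells transiently transfected with multiple cis-regulated reporter transcription units; endogenous factor activity at the PBREM element measured as reporter mRNA 24 h after dosing, via RT-PCR and capillary electrophoresis of fluorescent fragments; bidirectional fitting versus DMSO.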

[2] = target: Paired box protein Pax-6 (Homo sapiens) (UniProt P26367); assay: ATG_Pax6_CIS: Attagene CIS-FACTORIAL HepG2 Assay for human Paired Box 6 (PAX6) (AID 2282956); settings: HepG2 CIS-FACTORIAL PAX6 reporter transcription, RNA readout; actives raise or lower the signal
How it was run: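 HepG2 cells transiently transfected with cis-promoter-driven multiplexed reporter units sensing endogenous transcription factor activity; 24 h chemical exposure. Reporter mRNA quantified by RT-PCR, 6-FAM labelling, HpaI digestion and capillary electrophoresis; bidirectional fit versus DMSO baseline.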

[3] = ATG_PXRE_CIS: Attagene CIS-FACTORIAL HepG2 Assay for human Pregnane X Receptor Element (PXRE) (AID 2282957); settings: HepG2 Attagene CIS-FACTORIAL PXRE reporter, mRNA; actives raise or lower the signal
How it was run: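 Cis-element reporter mRNA in human hepatoma HepG2 cells is measured 24 h post-dosing by RT-PCR, primer-extension labeling and capillary electrophoresis; gain or loss of signal is fitted relative to DMSO.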

[4] = ATG_RORE_CIS: Attagene CIS-FACTORIAL HepG2 Assay for human RAR-related Orphan Receptor Element (RORE) (AID 2282959); settings: HepG2 Attagene cis-factorial RORE reporter, mRNA; actives raise or lower the signal
How it was run: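 HepG2 cells transiently transfected with multiple cis-element reporter transcription units, exposed to chemical for 24 h. Reporter mRNA quantified by RT-PCR, 6-FAM primer-extension labeling, HpaI digestion and capillary electrophoresis; bidirectional fit versus DMSO baseline.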

[5] = ATG_Sox_CIS: Attagene CIS-FACTORIAL HepG2 Assay for human SRY-box transcription factor (SOX) (AID 2282960); settings: HepG2 Attagene cis-factorial SOX reporter, mRNA; actives raise or lower the signal
How it was run: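 HepG2 cells transiently transfected with cis-element-driven multiple reporter transcription units, dosed 24 h; reporter mRNA measured by RT-PCR, FAM labelling, HpaI digestion and capillary electrophoresis. Bidirectional fit versus DMSO baseline.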

[6] = target: Transcription factor Sp1 (Homo sapiens) (UniProt P08047); assay: ATG_Sp1_CIS: Attagene CIS-FACTORIAL HepG2 Assay for human Specificity Protein 1 (Sp1) (AID 2282961); settings: HepG2 Sp1 cis-reporter transcription, actives raise or lower the signal
How it was run: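 HepG2 cells transiently transfected with multiple reporter transcription units driven by cis-regulatory elements; Sp1-responsive reporter mRNA measured 24 h after dosing by RT-PCR and capillary electrophoresis fluorescence, fitted bidirectionally against DMSO baseline.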

[7] = ATG_SREBP_CIS: Attagene CIS-FACTORIAL HepG2 Assay for human Sterol Regulatory Element Binding (SREBP) (AID 2282962); settings: HepG2 Attagene cis-factorial SREBP reporter, mRNA; actives raise or lower the signal
How it was run: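 HepG2 cells transiently transfected with multiplexed cis-promoter reporter units sensing endogenous transcription factors; reporter mRNA measured 24 h after dosing by RT-PCR, 6-FAM labeling, HpaI digestion and capillary electrophoresis. Bidirectional fit versus DMSO.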

[8] = target: Signal transducer and activator of transcription 3 (Homo sapiens) (UniProt P40763); assay: ATG_STAT3_CIS: Attagene CIS-FACTORIAL HepG2 Assay for human Signal Transducer and Activator of Transcription 3 (STAT3) (AID 2282963); settings: HepG2, Attagene cis-factorial STAT3 reporter transcription; actives raise or lower the signal
How it was run: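 HepG2 cells transiently transfected with cis-element-driven multiple reporter transcription units; after 24 h chemical exposure, reporter mRNA measured by RT-PCR, 6-FAM primer-extension labelling, HpaI digestion and capillary electrophoresis. Bidirectional fitting versus DMSO baseline.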

[9] = ATG_TA_CIS: Attagene CIS-FACTORIAL HepG2 Assay for human TA Basal Promoter (AID 2282964); settings: HepG2 Attagene CIS-factorial TA basal promoter reporter; actives raise or lower the signal
How it was run: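 HepG2 cells transiently transfected with multiplexed cis-promoter reporter units, dosed 24 h. Reporter mRNA measured by RT-PCR, 6-FAM labelling, HpaI digestion and capillary electrophoresis; bidirectional fit versus DMSO baseline, serving as background control.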

[10] = ATG_TCF_b_cat_CIS: Attagene CIS-FACTORIAL HepG2 Assay for human T-Cell-Factor with beta-catenin (TCF/b-cat) (AID 2282965); settings: HepG2 TCF/beta-catenin cis-reporter transcription, actives raise or lower the signal
How it was run: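 Using capillary electrophoresis as the read-out, labelled reporter cDNA fragments from transiently transfected HepG2 were sized and quantified. Exposure lasted 24 hours; activity in either direction was referenced to DMSO.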

[11] = ATG_TAL_CIS: Attagene CIS-FACTORIAL HepG2 Assay for human TAL Basal Promoter (AID 2282966); settings: HepG2 Attagene cis-factorial TAL promoter reporter; actives raise or lower the signal;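 also: background control endpoint measuring basal TAL promoter reporter mRNA not a specific factor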
How it was run: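 In this cell-based multiplex, HepG2 liver cells bearing cis-promoter reporter constructs are dosed for 24 hours. Total RNA is reverse-transcribed and amplified, labelled fragments are sized by capillary electrophoresis, and signal changes are fitted bidirectionally versus DMSO.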

[12] = ATG_TGFb_CIS: Attagene CIS-FACTORIAL HepG2 Assay for human Transforming Growth Factor (TGF) (AID 2282967); settings: HepG2 Attagene CIS TGFb reporter, mRNA transcription; actives raise or lower the signal
How it was run: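 HepG2 cells transiently transfected with cis-promoter-driven multiplexed reporter units; 24 h compound exposure. Reporter mRNA measured by RT-PCR, 6-FAM labeling, HpaI digestion and capillary electrophoresis; bidirectional fit versus DMSO baseline.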

[13] = ATG_VDRE_CIS: Attagene CIS-FACTORIAL HepG2 Assay for human Vitamin D Receptor Element (VDRE) (AID 2282968); settings: HepG2 VDRE cis-reporter transcription, actives raise or lower the signal
How it was run: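 HepG2 cells transiently transfected with cis-element reporter units, dosed 24 h; reporter mRNA measured by RT-PCR, 6-FAM labeling, HpaI digestion and capillary electrophoresis. Activity fitted bidirectionally against DMSO baseline.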

[14] = target: Estrogen receptor (Homo sapiens) (UniProt P03372); assay: ATG_ERa_TRANS: Attagene TRANS-FACTORIAL HepG2 Assay for human Estrogen Receptor alpha (ERa) (AID 2282970; active = hit-call score of the fitted dose curve at least 0.9, where 1 is the maximum); settings: HepG2 Attagene TRANS ERa GAL4 reporter, mRNA
How it was run: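 After 24 h of compound treatment, RNA from HepG2 cells bearing transfected GAL4-UAS reporter constructs is converted to cDNA, amplified and fluorescently labelled. Capillary electrophoresis resolves the ERa-linked reporter; DMSO serves as negative control.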

[15] = target: X-box-binding protein 1 (Homo sapiens) (UniProt P17861); assay: ATG_Xbp1_CIS: Attagene CIS-FACTORIAL HepG2 Assay for human X-box Binding Protein 1 (XBP1) (AID 2282972); settings: HepG2 XBP1 cis-element reporter, Attagene multiplex; actives raise or lower the signal
How it was run: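 HepG2 cells transiently transfected with multiple cis-element reporter units report endogenous TF activity; 24 h exposure, then reporter mRNA measured by RT-PCR, 6-FAM labelling, HpaI digestion and capillary electrophoresis. Bidirectional fitting versus DMSO.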

[16] = target: Nuclear receptor subfamily 1 group I member 3 (Homo sapiens) (UniProt Q14994); assay: ATG_CAR_TRANS: Attagene TRANS-FACTORIAL HepG2 Assay for human Constitutive Androstane Receptor (CAR) (AID 2282969; active = hit-call score of the fitted dose curve at least 0.9, where 1 is the maximum;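 also: activators raise reporter mRNA above DMSO so AC50 marks induction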); settings: HepG2 Attagene TRANS-FACTORIAL CAR reporter
How it was run: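 HepG2 cells transiently transfected with multiplexed GAL4-UAS reporter units expressing chimeric NR-Gal4 proteins; compound exposure 24 h. Reporter mRNA measured by RT-PCR, 6-FAM labelling, HpaI digestion and capillary electrophoresis; gain-of-signal fitted against DMSO baseline.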

[17] = ATG_GAL4_TRANS: Attagene TRANS-FACTORIAL HepG2 Assay for GAL4 (Internal Marker) (AID 2282976; active = hit-call score of the fitted dose curve at least 0.9, where 1 is the maximum); settings: HepG2 Attagene TRANS GAL4 internal marker reporter
How it was run: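 RT-PCR/capillary electrophoresis readout of reporter mRNA. HepG2, transient MRTU transfection (GAL4-UAS reporters), 24 h compound exposure. Background-control endpoint, positive direction vs DMSO baseline.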

[18] = target: Steroid hormone receptor ERR1 (Homo sapiens) (UniProt P11474); assay: ATG_ERRa_TRANS: Attagene TRANS-FACTORIAL HepG2 Assay for human Estrogen-Related Receptor alpha (ERRa) (AID 2282971; active = hit-call score of the fitted dose curve at least 0.9, where 1 is the maximum); settings: HepG2 Attagene TRANS reporter, ERRa transactivation
How it was run: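 Transfected HepG2, 24 h dosing, ERRa-Gal4 chimera driving GAL4-UAS reporter. Readout: reporter mRNA via RT-PCR plus capillary electrophoresis (fluorescence). Positive direction vs DMSO control.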

[19] = ATG_M_19_TRANS: Attagene TRANS-FACTORIAL HepG2 Assay for M19 Transcription Factor (Internal Marker) (AID 2282974; active = hit-call score of the fitted dose curve at least 0.9, where 1 is the maximum); settings: HepG2 Attagene TRANS-FACTORIAL M19 internal marker reporter
How it was run: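 HepG2 cells transiently transfected with multiple GAL4-UAS reporter transcription units were exposed to chemicals for 24 h. Reporter mRNA was read by RT-PCR, 6-FAM primer extension, HpaI digestion and capillary electrophoresis; gain of signal fitted relative to DMSO.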

[20] = ATG_PPRE_CIS: Attagene CIS-FACTORIAL HepG2 Assay for human Peroxisome Proliferator-activated Response Element (PPRE) (AID 2282958); settings: HepG2 PPRE cis-element reporter, Attagene transcription factor profiling; actives raise or lower the signal
How it was run: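 HepG2 cells transiently transfected with multiplexed cis-element reporter units measure endogenous transcription factor activity. After 24 h compound exposure, reporter mRNA is quantified by RT-PCR, 6-FAM labeling, HpaI digestion and capillary electrophoresis; bidirectional fits are made against DMSO baseline.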

Measured: AC50

Nuclear receptor subfamily 1 group I member 3 (Homo sapiens), sequence (Q14994 whole entry, looked up, the tested form may be a part): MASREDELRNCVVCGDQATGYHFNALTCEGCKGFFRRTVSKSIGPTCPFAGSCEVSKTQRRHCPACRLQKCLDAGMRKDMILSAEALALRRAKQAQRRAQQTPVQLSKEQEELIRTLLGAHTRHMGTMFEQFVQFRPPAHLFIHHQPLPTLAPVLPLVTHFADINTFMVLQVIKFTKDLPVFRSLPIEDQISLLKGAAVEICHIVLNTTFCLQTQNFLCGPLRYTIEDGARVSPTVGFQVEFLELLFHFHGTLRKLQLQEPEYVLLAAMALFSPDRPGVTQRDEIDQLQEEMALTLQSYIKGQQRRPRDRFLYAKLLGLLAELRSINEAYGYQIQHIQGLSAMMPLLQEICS
Transcription factor Sp1 (Homo sapiens), sequence (P08047 whole entry, looked up): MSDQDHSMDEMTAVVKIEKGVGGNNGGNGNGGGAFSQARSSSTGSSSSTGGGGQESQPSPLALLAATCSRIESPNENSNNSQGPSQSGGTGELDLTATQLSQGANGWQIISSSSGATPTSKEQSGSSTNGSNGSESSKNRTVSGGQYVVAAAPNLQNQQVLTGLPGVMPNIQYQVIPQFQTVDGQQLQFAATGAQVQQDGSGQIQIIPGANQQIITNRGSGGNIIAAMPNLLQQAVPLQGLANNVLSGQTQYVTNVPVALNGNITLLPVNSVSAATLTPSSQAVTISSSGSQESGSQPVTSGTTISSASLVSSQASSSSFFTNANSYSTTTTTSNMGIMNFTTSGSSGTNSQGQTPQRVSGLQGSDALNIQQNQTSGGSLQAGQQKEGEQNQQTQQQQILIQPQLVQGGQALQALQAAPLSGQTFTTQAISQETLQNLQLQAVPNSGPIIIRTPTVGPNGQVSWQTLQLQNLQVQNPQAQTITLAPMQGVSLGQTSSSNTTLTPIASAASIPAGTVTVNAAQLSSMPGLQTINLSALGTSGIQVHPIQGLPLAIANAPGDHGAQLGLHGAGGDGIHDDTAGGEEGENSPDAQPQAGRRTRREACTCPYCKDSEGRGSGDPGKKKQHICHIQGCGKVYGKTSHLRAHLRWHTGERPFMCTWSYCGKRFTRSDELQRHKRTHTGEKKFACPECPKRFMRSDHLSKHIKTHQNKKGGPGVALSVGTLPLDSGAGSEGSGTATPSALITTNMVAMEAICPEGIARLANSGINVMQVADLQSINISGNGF
Signal transducer and activator of transcription 3 (Homo sapiens), sequence (P40763 whole entry, looked up): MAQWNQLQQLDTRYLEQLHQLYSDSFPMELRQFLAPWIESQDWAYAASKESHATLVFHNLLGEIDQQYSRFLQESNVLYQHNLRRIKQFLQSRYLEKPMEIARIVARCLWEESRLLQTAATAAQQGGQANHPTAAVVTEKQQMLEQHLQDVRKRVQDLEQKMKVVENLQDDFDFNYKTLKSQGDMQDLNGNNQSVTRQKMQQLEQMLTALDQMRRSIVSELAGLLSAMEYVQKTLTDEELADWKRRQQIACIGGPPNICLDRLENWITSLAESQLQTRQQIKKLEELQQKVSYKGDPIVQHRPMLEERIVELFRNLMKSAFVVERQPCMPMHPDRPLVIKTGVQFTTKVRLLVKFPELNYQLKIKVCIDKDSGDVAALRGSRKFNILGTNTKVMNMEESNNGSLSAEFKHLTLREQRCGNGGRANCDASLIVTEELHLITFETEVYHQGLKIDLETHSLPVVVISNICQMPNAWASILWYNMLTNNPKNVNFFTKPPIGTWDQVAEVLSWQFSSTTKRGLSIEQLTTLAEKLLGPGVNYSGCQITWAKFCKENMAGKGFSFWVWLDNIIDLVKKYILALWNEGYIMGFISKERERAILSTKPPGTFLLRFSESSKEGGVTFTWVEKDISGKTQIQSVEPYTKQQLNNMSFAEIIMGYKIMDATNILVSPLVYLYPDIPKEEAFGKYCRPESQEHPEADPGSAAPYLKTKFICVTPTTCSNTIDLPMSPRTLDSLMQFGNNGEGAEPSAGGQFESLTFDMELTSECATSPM
Paired box protein Pax-6 (Homo sapiens), sequence (P26367 whole entry, looked up): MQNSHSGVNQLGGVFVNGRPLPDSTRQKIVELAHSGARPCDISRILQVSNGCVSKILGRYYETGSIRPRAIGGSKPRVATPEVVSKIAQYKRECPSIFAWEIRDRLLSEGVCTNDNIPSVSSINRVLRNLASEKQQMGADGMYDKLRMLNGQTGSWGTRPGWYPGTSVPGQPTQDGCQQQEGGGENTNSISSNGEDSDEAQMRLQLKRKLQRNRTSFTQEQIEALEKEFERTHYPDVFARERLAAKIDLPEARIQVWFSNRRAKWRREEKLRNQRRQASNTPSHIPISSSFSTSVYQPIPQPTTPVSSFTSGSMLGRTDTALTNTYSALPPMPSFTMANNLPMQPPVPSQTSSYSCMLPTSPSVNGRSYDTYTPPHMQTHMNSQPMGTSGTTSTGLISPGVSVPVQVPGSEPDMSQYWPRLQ
X-box-binding protein 1 (Homo sapiens), sequence (P17861 whole entry, looked up): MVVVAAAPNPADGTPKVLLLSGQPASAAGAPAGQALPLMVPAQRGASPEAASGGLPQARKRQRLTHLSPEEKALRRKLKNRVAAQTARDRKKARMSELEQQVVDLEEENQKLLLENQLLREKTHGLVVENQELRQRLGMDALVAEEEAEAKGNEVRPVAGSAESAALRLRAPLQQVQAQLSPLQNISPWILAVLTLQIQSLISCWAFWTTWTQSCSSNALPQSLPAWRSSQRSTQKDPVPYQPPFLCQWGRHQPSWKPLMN
Estrogen receptor (Homo sapiens), sequence (P03372 whole entry, looked up, the tested form may be a part): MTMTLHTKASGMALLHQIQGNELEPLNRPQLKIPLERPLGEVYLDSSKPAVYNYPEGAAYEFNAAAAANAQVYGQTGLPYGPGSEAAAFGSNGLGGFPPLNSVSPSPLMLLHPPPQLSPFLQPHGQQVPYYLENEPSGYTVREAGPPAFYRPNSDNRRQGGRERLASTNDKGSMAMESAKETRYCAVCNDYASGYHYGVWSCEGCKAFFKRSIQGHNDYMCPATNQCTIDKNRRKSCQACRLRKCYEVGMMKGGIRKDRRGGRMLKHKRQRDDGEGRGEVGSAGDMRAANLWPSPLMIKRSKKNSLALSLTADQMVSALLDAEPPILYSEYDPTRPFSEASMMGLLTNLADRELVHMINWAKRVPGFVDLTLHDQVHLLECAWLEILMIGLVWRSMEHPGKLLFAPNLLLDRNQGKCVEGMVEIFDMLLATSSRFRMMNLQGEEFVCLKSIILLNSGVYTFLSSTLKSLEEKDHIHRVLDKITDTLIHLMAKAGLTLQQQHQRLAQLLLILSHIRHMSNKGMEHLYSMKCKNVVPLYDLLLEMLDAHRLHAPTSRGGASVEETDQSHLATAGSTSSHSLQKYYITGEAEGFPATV
Steroid hormone receptor ERR1 (Homo sapiens), sequence (P11474 whole entry, looked up, the tested form may be a part): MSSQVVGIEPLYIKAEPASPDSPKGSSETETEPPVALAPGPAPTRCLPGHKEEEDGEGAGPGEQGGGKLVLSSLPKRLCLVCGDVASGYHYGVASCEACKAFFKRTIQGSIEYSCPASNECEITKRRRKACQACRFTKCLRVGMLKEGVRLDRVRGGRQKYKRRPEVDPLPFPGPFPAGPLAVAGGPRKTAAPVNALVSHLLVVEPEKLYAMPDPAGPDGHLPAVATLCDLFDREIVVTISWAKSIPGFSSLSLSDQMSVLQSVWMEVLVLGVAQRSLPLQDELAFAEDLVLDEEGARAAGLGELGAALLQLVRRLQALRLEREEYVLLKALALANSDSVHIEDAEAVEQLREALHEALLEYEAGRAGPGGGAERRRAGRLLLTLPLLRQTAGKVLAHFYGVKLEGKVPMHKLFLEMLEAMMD

CC(C)=CCl
not listed: [16] | [17] | [18] | [19] | [20]
inactive: all other assays above

CCCCOC(=O)C(C)CC (stereo not given)
active: [3] 27.1 µM
not listed: [14] | [16] | [17] | [18] | [19] | [20]
inactive: all other assays above

O=C1CCCCCCCCCCCN1
active: [3] 8.77 µM
not listed: [7] | [8] | [18] | [19] | [20]
inactive: all other assays above

Fc1ccc(Br)cc1
active: [14] 79.7 µM
not listed: [10] | [17] | [20]
inactive: all other assays above

CCOC(=O)c1ccccc1C
not listed: [13] | [14] | [16] | [17] | [18] | [19] | [20]
inactive: all other assays above

C=C(C)C1CC=C(C)CC1 (stereo not given)
not listed: [4] | [13] | [18] | [19] | [20]
inactive: all other assays above

CC(C)(C)NC(=O)[C@H]1CC[C@H]2[C@@H]3CC[C@H]4NC(=O)C=C[C@]4(C)[C@H]3CC[C@]12C
not listed: [3] | [7] | [16] | [18]
inactive: all other assays above
